Our source for the growth values is PubChem BioAssay (NCI).

Each structure is given as a SMILES string. This is part of a sample that, as a whole, favours compounds with a hit. Of some 83,000 tested, about 20% had one in any assay.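 Negative percent growth values reflect cell death: -40 means 40% of the cells present at the start died, and -100 means all died.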 Values without a mark were called inactive. The source made the active and inactive calls. The calls were made as follows: active = growth percent below 10; inactive = the rest.

Among the test systems are HCT-15 colon; HT29 colon; SNB-75 CNS; SNB-19 CNS; U251 CNS; PC-3 prostate; SK-MEL-5 melanoma; UACC-62 melanoma; LOX IMVI melanoma; SK-MEL-28 melanoma.
Holding throughout (test): NCI-60 one-dose screen, 48 h (100 = growth as untreated, 0 = no growth, -100 = all killed)
What all share (settings): 10 µM unless noted

In the case of `Cc1cn(-c2cc(NC(=O)c3cncc(C#Cc4cnc5ccc(O[C@H]6CCOC6)nn45)c3)cc(C(F)(F)F)c2)cn1`, the growth was 82.8% with HCT-15 colon; 69% with HT29 colon; 92.9% in the test on SNB-75 CNS; 117% in the test with SNB-19 CNS; 105% in the test on U251 CNS; 96.5% with PC-3 prostate. Moreover, the growth in the test on SK-MEL-5 melanoma is 70.6%; in the test with UACC-62 melanoma, 70.6%; in the test with LOX IMVI melanoma, 62.6%; with SK-MEL-28 melanoma, 76.3%.

With `Cc1cnc2nc(NN)[nH]n12`, the growth in the test with HCT-15 colon was 101%; in the test on HT29 colon, 103%; in the test on SNB-75 CNS, 95.6%; with SNB-19 CNS, 95.3%; in the test with U251 CNS it was 101%; in the test with PC-3 prostate, 98.3%. In addition, the growth in the test with SK-MEL-5 melanoma is 99.8%; in the test with UACC-62 melanoma it was 95.6%; in the test with LOX IMVI melanoma, 87.5%; with SK-MEL-28 melanoma, 108%.

For the compound `COC1=C(c2ccccc2)C(=O)C(OC)=C(c2ccccc2)C1=O`, the growth is 97.6% in the test on HCT-15 colon; 95% in the test with HT29 colon; 56% in the test on SNB-75 CNS; 101% in the test with SNB-19 CNS; 91.6% in the test on U251 CNS; 96.2% in the test on PC-3 prostate. The growth in the test on SK-MEL-5 melanoma was 103%; with UACC-62 melanoma, 97.1%; with LOX IMVI melanoma, 95.2%; with SK-MEL-28 melanoma it was 117%.

Consider `COc1ccc(CCN2C(=O)/C(=C/c3nc(CO)cs3)SC2=S)cc1`, for which the growth with HCT-15 colon was 51.2%; with HT29 colon, 103%; in the test with SNB-75 CNS, 73.1%; with SNB-19 CNS, 91.7%; with U251 CNS, 91.9%; with PC-3 prostate, 74%. Besides, the growth in the test on SK-MEL-5 melanoma was 98.1%; with UACC-62 melanoma, 79.7%; in the test on LOX IMVI melanoma, 30.8%; in the test on SK-MEL-28 melanoma it was 97.2%.

Take `Fc1ccccc1/C=C(/C1=NCCN1)n1cnc2ccccc21`: the growth was 93% with HCT-15 colon; 112% in the test on HT29 colon; 92.2% in the test with SNB-75 CNS; 97.6% in the test with SNB-19 CNS; 101% with U251 CNS; 95.7% with PC-3 prostate. Further, the growth is 106% in the test on SK-MEL-5 melanoma, 94.9% in the test on UACC-62 melanoma, 90.3% in the test with LOX IMVI melanoma and 95.3% in the test on SK-MEL-28 melanoma.

Turning to `CCNC(=O)Oc1ccc(/C(=C(/C)c2ccc(Cl)cc2)c2ccc(OCCN(C)C)cc2)cc1`, the growth in the test on HCT-15 colon was 47%; in the test with HT29 colon it was 15.2%; with SNB-75 CNS it was 75.4%; with SNB-19 CNS it was 81.1%; in the test with U251 CNS it was 58.8%; in the test with PC-3 prostate, 62.8%. Also, the growth in the test on SK-MEL-5 melanoma is 70.7%; in the test on UACC-62 melanoma, 86.4%; in the test with LOX IMVI melanoma it was 41.5%; in the test on SK-MEL-28 melanoma, 93.4%.

With `COc1cc2c3c(n(CCCN4CCCC4)c(=O)c2cc1OC)-c1cc2c(cc1C3=O)OCO2`, the growth is -61.7% (active) in the test on HCT-15 colon; -76% (active) in the test with HT29 colon; -74.6% (active) with SNB-75 CNS; -48.9% (active) with SNB-19 CNS; -96.2% (active) in the test on U251 CNS; -64.5% (active) with PC-3 prostate. The growth in the test with SK-MEL-5 melanoma was 87.5%; in the test with UACC-62 melanoma, 73.9%; in the test on LOX IMVI melanoma, -80.1% (active); in the test with SK-MEL-28 melanoma, -74.1% (active).

Turning to `CNC(=O)c1c(NC(=O)c2ccc(F)cc2F)sc2c1CCC(=O)C2`, the growth in the test on HCT-15 colon is -2.45% (active); in the test with HT29 colon, 12.8%; in the test with SNB-75 CNS, 4.82% (active); with SNB-19 CNS it was 19.1%; in the test on U251 CNS, 12.6%; with PC-3 prostate, 11.7%. The growth was -64.9% (active) with SK-MEL-5 melanoma, -25.5% (active) with UACC-62 melanoma, 14.5% in the test on LOX IMVI melanoma and 30.2% with SK-MEL-28 melanoma.

In the case of `C#CCOc1ccc(C(Nc2cc(Cl)ccc2Cl)c2nnnn2C2CCCCC2)cc1` (stereo not given), the growth in the test with HCT-15 colon is 86.4%; with HT29 colon it was 92.7%; in the test on SNB-75 CNS, 95.1%; with SNB-19 CNS, 86%; in the test with U251 CNS it was 82.7%; in the test with PC-3 prostate it was 76.9%. Further, the growth in the test with SK-MEL-5 melanoma is 95.4%; in the test on UACC-62 melanoma it was 66.7%; in the test on LOX IMVI melanoma it was 97.7%; in the test with SK-MEL-28 melanoma it was 107%.

For the compound `O=C(O)c1ccc(-n2cc(CNc3ccc(Cl)cc3)c(-c3ccc(F)cc3)n2)cc1`, the growth in the test on HCT-15 colon was 79.6%; in the test with HT29 colon, 112%; in the test on SNB-75 CNS, 131%; with SNB-19 CNS it was 96.5%; in the test with U251 CNS, 90.4%; in the test with PC-3 prostate, 89%. The growth with SK-MEL-5 melanoma was 84.8%; in the test with UACC-62 melanoma, 77.4%; in the test on LOX IMVI melanoma, 84.3%; in the test on SK-MEL-28 melanoma, 95.6%.

On to `O=C(Nc1cccc(-c2nc(-c3ccc(NC(=O)c4cccs4)cc3Cl)no2)c1)Nc1ccc(NC(=O)C2CC2)c(C(F)(F)F)c1`, for which the growth in the test with HCT-15 colon was 0.554% (active); in the test on HT29 colon, -11.2% (active); in the test on SNB-75 CNS it was -66.4% (active); in the test on SNB-19 CNS, -17.7% (active); in the test with U251 CNS it was -49.7% (active); in the test with PC-3 prostate it was -56.3% (active). For the same compound, the growth is -90.7% (active) in the test on SK-MEL-5 melanoma, -73.8% (active) with UACC-62 melanoma, -87.1% (active) with LOX IMVI melanoma and -83.3% (active) in the test with SK-MEL-28 melanoma.

Regarding `Cn1cc(-c2nn3cc(-c4cccnc4)nc3s2)c2ccccc21`, the growth in the test with HCT-15 colon is 12.5%; in the test with HT29 colon, 11.2%; in the test with SNB-75 CNS, 31.4%; in the test on SNB-19 CNS it was 42.6%; in the test on U251 CNS, 26.6%; in the test with PC-3 prostate it was 35.8%. Besides, the growth with SK-MEL-5 melanoma is 11.1%; in the test on UACC-62 melanoma it was 31.1%; in the test on LOX IMVI melanoma it was 37.9%; with SK-MEL-28 melanoma it was 50.7%.

Regarding `CS(=O)(=O)c1ccc(-c2nn(-c3ccccc3)cc2/C=C/C(=O)c2ccc(Br)cc2)cc1`, the growth was 64% in the test with HCT-15 colon; 97.8% in the test with HT29 colon; 107% in the test on SNB-75 CNS; 85.6% with SNB-19 CNS; 86.1% in the test with U251 CNS; 89.1% in the test on PC-3 prostate. Also, the growth in the test with SK-MEL-5 melanoma was 92.4%; with UACC-62 melanoma, 78.9%; in the test with LOX IMVI melanoma, 67.5%; in the test with SK-MEL-28 melanoma, 102%.
